PubChem BioAssay (NCATS)
“And” between values parts separate entries of the source, which are not always exact repeats. Equal values may be shown once. Records with an inconclusive call do not appear. The source made the active and inactive calls. Unless noted, calls follow the shape of the dose curve; as a rule, active = well fitted curve in the direction sought with a large enough effect; inconclusive = small, poorly fitted or top-dose-only effect, or another doubt; inactive = no such curve, though single readings can be large; an effect the other way counts as inactive or inconclusive.

Experiments:
[1] = Cell Viability - Jurkat (AID 426;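 active = dose-dependent loss of cell ATP signal giving a full or clear fitted curve, ranked by lower potency value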;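 also: potency is read from the fitted curve at half-maximal effect; cells exposed to compound for 40 hours at 37 °C before ATP read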); details: qHTS
Summary of the method: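 Seed 5000 Jurkat E6-1 cells/well; add compound; incubate 40 hr at 37 °C; add CellTiter-Glo; wait 20 min at room temperature; read luminescence. Fit concentration-response with Hill equation for AC50.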

[2] = Cell Viability - Hek293 (AID 427;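 active = compounds whose dose-response curve shows a full or clear partial loss of cell viability, called from curve shape rather than a numeric limit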;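 also: potency is read from the fitted curve at half-maximal effect; cells exposed to compound for 40 hours at 37 °C before reading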); details: qHTS
Summary of the method: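 qHTS, human embryonic kidney (adenovirus-transformed) cells; 40 hr cpd, 37 °C; CellTiter-Glo ATP luminescence. Norm: DMSO = 0, 100 uM tamoxifen = 100% inhibition. Hill-fit AC50.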

[3] = Cell Viability - HUV-EC-C (AID 542); details: HUV-EC-C endothelial cell viability, qHTS; series mostly up to 92.2 µM;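 also: cells exposed to compound for 40 hours; % is scaled to controls: 0 for no effect and ±100 for the full control effect; nearly all actives have a fitted effect of over 35% in size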
Summary of the method: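 Decrease in cellular ATP, quantified by luciferase luminescence, reflects toxicity in normal human vascular endothelial HUV-EC-C cells given compound for 40 hr in complete culture medium. Values are AC50s from concentration-response curves.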

[4] = Cell Viability - H-4-II-E (AID 543); details: H-4-II-E rat hepatoma viability; series mostly up to 92.2 µM;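 also: cells exposed to compound for 40 hours; nearly all actives have a fitted effect of over 35% in size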; also: potency is read from the fitted curve at half-maximal effect
Summary of the method: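 Here, cytotoxicity is measured in the rat hepatoma line H-4-II-E as loss of intracellular ATP after 40 hr compound treatment, detected by luciferase luminescence.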

[5] = Cellular Toxicity (caspase-3) SHSY5Y (AID 657); details: SH-SY5Y caspase-3 activation, DMSO zero, 10 µM staurosporine = 100%; series mostly up to 91.7 µM;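 also: cells exposed to compound for 16 hours at 37 °C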
Summary of the method: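 Luminescent caspase-3/7 readout (aminoluciferin release) in SH-SY5Y cells after 16 h compound exposure in complete medium. Activity scaled between DMSO basal and 10 uM staurosporine as 100%; concentration-response fitted to Hill equation for AC50.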

[6] = Cellular Toxicity (caspase-3) SK-N-SH (AID 661); details: SK-N-SH caspase-3 activation, qHTS, DMSO as zero, staurosporine as full; series mostly up to 91.7 µM
Summary of the method: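 Caspase 3/7 activation is measured as a luminescence increase from aminoluciferin released by substrate cleavage in SK-N-SH cells after 16 hr compound treatment; values are AC50 from concentration-response curves.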

[7] = Cellular Toxicity (caspase-3) H-4-II-E (AID 663); details: H-4-II-E rat hepatoma; Potency: caspase-3 activation; series mostly up to 92.2 µM;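 also: cells exposed to compound for 16 hr before readout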
Summary of the method: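 Apoptosis induction is scored as increased luminescence from caspase 3/7 substrate cleavage in rat hepatoma H-4-II-E cells exposed to compound for 16 hr. Activity is scaled between DMSO and 100 uM tamoxifen.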

[8] = Cellular Toxicity (caspase-3) NIH 3T3 (AID 666); details: NIH 3T3 caspase-3 activation, apoptosis/toxicity, 0% DMSO, 100% is 100 µM tamoxifen; series mostly up to 92.2 µM;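 also: caspase signal read after 16 h compound exposure; 0% = DMSO basal and 100% = 100 µM tamoxifen stimulation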
Summary of the method: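 Concentration-response qHTS in NIH 3T3 mouse fibroblasts scores caspase-3/7 activation as rising luminescence after 16 hr compound exposure. Signals are scaled between DMSO-only and 100 uM tamoxifen.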

[9] = MultiTox-Fluor Cytotoxicity Assay - LYMP1-002 - Live Cells (AID 955); details: LYMP1-002 lymphoblastoid live-cell protease fluorescence viability; series mostly up to 46.1 µM; also: potency is read from the fitted curve at half-maximal effect
Summary of the method: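 Cytotoxicity in the human lymphoblastoid line LYMP1-002 is measured as loss of live-cell protease activity after 16 h treatment in complete culture medium. AC50 is derived from Hill-equation fits of qHTS concentration-response data.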

[10] = MultiTox-Fluor Cytotoxicity Assay - LYMP1-003 - Dead Cells (AID 961); details: LYMP1-003 lymphoblastoid cells, dead-cell protease fluorescence; series mostly up to 92.2 µM;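 also: cells exposed to compound for 16 h at 37 °C; nearly all actives have a fitted effect of over 70% in size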; also: potency is read from the fitted curve at half-maximal effect
Summary of the method: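 LYMP1-003 lymphoblastoid, 2500 cells/well, 5 hr settle then 16 hr cpd at 37 C; MultiTox-Fluor reagent 60 min RT; Ex/Em 485/520 dead-cell signal; norm. DMSO = 0%, 15 uM tetraoctylammonium bromide = 100%; Hill AC50.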

[11] = Cell Viability - LYMP2-018 (AID 985); details: LYMP2-018 lymphoblastoid cells, viability (qHTS); series mostly up to 92.2 µM;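 also: compound exposure lasted 24 hr at 37 °C; nearly all actives have a fitted effect of over 50% in size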; also: potency is read from the fitted curve at half-maximal effect
Summary of the method: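 Acute cytotoxicity is scored as a concentration-dependent drop in intracellular ATP after 24 hr exposure of the lymphoblastoid line in complete culture medium, measured by luciferase luminescence. Potency is expressed as AC50 from Hill modelling.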

[12] = Cell Viability - LYMP2-020 (AID 986); details: series mostly up to 92.2 µM; also: nearly all actives have a fitted effect of over 55% in size; also: potency is read from the fitted curve at half-maximal effect
Summary of the method: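 Acute cytotoxicity in a human lymphoblastoid line is scored as a concentration-dependent fall in cellular ATP after 24 hr at 37 C in complete medium. The positive control is tetraoctylammonium bromide, and potency is given as Hill-fit AC50.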

[13] = Cell Viability - LYMP2-022 (AID 987); details: LYMP2-022 lymphoblastoid cell viability; series mostly up to 92.2 µM;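 also: cells exposed to compound for 24 hr; nearly all actives have a fitted effect of over 55% in size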; also: potency is read from the fitted curve at half-maximal effect
Summary of the method: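 Acute toxicity in a human lymphoblastoid line is scored as decreased intracellular ATP after 24 hr compound treatment at 37 C. ATP is measured by CellTiter-Glo luminescence; curves are fitted with the Hill equation to give AC50.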

[14] = Cell Viability - LYMP2-024 (AID 988); details: LYMP2-024 lymphoblastoid cell viability; series mostly up to 92.2 µM;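 also: cells exposed to compound for 24 hr at 37 °C; nearly all actives have a fitted effect of over 60% in size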; also: potency is read from the fitted curve at half-maximal effect
Summary of the method: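 Acute toxicity is measured as concentration-dependent loss of intracellular ATP in a human lymphoblastoid line treated 24 hours at 37 C. Luciferase luminescence quantifies ATP; AC50 values come from standard Hill-equation modelling.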

[15] = qHTS assay for small molecule antagonists of retinoid X receptor alpha signaling (AID 588546); details: HEK293T RXRa-UAS-bla, beta-lactamase ratio, antagonist mode; measured here: W530 green channel, cytotoxicity proxy;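 also: cells stimulated with 9-cis-retinoic acid as agonist; % is scaled to controls: 0 for no effect and ±100 for the full control effect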
Summary of the method: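 Beta-lactamase reporter inhibition, read as CCF4 fluorescence ratio (ex 405, em 460/530 nm) after 2 h at RT. HEK293T UAS-bla cells, 2500/well, were stimulated with 9-cis-RA at 500 or 100 nM final alongside test compound for 18 h at 37 C.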

[16] = qHTS assay for cell viability of HEK293 cells (AID 743288); details: ATP luminescence (CellTiter-Glo), 18 h; max response: stronger effect = lower value; also: nearly all actives have a fitted effect of over 50% in size; also: potency is read from the fitted curve at half-maximal effect; as to max response: % is scaled to controls: 0 for no effect and ±100 for the full control effect
Summary of the method: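 Environmental chemicals tested in qHTS format against parental HEK293 cells; 18 h treatment, 37 C; read-out ATP luminescence (CellTiter-Glo), 30 min RT development.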

[17] = Cell Viability - SH-SY5Y (AID 544); details: SH-SY5Y neuroblastoma cell viability; series mostly up to 92.2 µM;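 also: cells exposed to compound for 40 hours; nearly all actives have a fitted effect of over 55% in size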; also: potency is read from the fitted curve at half-maximal effect
Summary of the method: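 Cytotoxicity is scored as a concentration-dependent fall in intracellular ATP in human SH-SY5Y cells treated 40 hr in complete culture medium. Potency is expressed as AC50 from a Hill equation fit.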

[18] = Cellular Toxicity (caspase-3) N2a (AID 665); details: N2a cells, luminescence, normalized: DMSO 0%, 10 µM staurosporine 100%; series mostly up to 92.2 µM;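 also: compound exposure lasted 16 h at 37 °C before readout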
Summary of the method: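 Plated mouse neuroblastoma N2a cells received titrated compounds for 16 h in complete medium. Caspase activity was then detected with a peptide-aminoluciferin luminescent reagent.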

[19] = Cell Viability - LYMP1-002 - Assay at 16 hr (AID 948); details: LYMP1-002 lymphoblastoid cell viability; series mostly up to 92.2 µM; also: potency is read from the fitted curve at half-maximal effect
Summary of the method: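 LYMP1-002 human lymphoblastoid cells, 2500/well; 5 hr 37 C; cpd 16 hr 37 C; CellTiter-Glo 30 min RT; luminescence (ATP). Concentration-response, Hill-fit AC50. Pos ctrl tetraoctylammonium bromide.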

[20] = Cell Viability - LYMP2-003 (AID 965); details: LYMP2-003 lymphoblastoid cell viability; series mostly up to 92.2 µM;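 also: cells exposed to compounds for 24 h before reading; nearly all actives have a fitted effect of over 50% in size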; also: potency is read from the fitted curve at half-maximal effect
Summary of the method: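 CellTiter-Glo luminescence (cellular ATP) after 24 h compound exposure at 37 C in complete medium; 2500 cells/well, 5 h settling beforehand. Concentration-response fitted to standard Hill equation for AC50. Tetraoctylammonium bromide served as positive control.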

S=C1NC=NC2N=CNC12 (stereo not given)
active: Potency [1] 0.128 µM | Potency [2] 1.03 µM | Potency [4] 0.158 µM | Potency [16] 2.24 µM
4.27%: max response [15]
inactive: outcome [3] | outcome [5] | outcome [6] | Potency [7] | outcome [8] | Potency [9] | Potency [10] | Potency [11] | Potency [12] | Potency [13] | Potency [14]

CN(C)CCCCCCN(C)C
inactive: Potency [1] > 92 µM | Potency [2] > 92 µM | outcome [3] | Potency [4] | Potency [17] | outcome [5] | outcome [6] | Potency [7] | outcome [18] | outcome [8] | Potency [19] | Potency [9] | Potency [10] | Potency [20] | Potency [11] | Potency [12] | Potency [13] | Potency [14] | max response [16] -4.75%
-0.59%: max response [15]

CN(C)C=O
4.64% and -5.61%: max response [15]
inactive: Potency [1] > 92 µM | Potency [2] > 92 µM | outcome [3] | Potency [4] | Potency [17] | outcome [5] | outcome [6] | Potency [7] | outcome [18] | outcome [8] | Potency [19] | Potency [9] | Potency [10] | Potency [20] | Potency [11] | Potency [12] | Potency [13] | Potency [14] | max response [16] -10.8% and 1.33% and 0.809%

C=CC(=O)OCCOCCOCCOCCOC(=O)C=C
inactive: outcome [18] | outcome [8]
active: Potency [1] 6.78 µM and 12.4 µM | Potency [2] 24.8 µM and 28.8 µM | Potency [4] 20 µM | Potency [17] 7.94 µM and 12.6 µM | Potency [19] 31.6 µM | Potency [9] 12.6 µM and 15.8 µM | Potency [10] 20 µM and 25.1 µM | Potency [20] 12.6 µM and 15.8 µM | Potency [11] 15.8 µM | Potency [12] 12.6 µM and 15.8 µM | Potency [13] 12.6 µM | Potency [14] 12.6 µM and 15.8 µM
